Screening results as filed in PubChem.
Compounds with a hit are over-represented: about 4.1% of the library has one in this group of screens.
DAX1 inh-1 – NR0B1 (DAX1) inhibition. HEK293 Gal4-DAX1 luciferase reporter, luminescence. inhibition, % at 6.75 µM. hit rate 0.99% among 340,000. AID 504766;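 active = inhibition above the mean over all tested compounds plus 3 SD, cut at about 4.2% in these data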;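 note: inhibition shows as a rise in luminescence from relieved DAX1 repression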
Target sequence (P51843 207-470 limits assumed): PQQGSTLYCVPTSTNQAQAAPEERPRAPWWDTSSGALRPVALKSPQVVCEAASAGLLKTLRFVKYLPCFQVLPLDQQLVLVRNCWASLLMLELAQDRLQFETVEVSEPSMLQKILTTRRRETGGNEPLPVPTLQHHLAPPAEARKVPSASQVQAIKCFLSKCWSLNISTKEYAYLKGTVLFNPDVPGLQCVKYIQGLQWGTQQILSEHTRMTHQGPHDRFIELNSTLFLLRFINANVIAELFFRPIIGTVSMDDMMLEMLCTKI
hcDAF12 agonist – H. contortus DAF-12 activation, primary screen; HEK293 hcDAF-12 lit1-tk-luc reporter, luminescence; 0% DMSO, 100% Δ7-dafachronic acid; activation, % at 6.8 µM; hit rate 1.4% among 370,000; AID 652067;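 active = activation above the mean of all tested compounds plus 3 SD, cut at about 5.5% in these data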
ssDAF-12 act – activates DAF-12 receptor from parasite S. stercoralis; hit rate 1% among 370,000; AID 652126; activation, % at 6.8 µM; HEK293 ssDAF-12/GRIP1 lit1-tk-luc reporter, luminescence; % of 3 µM dafachronic acid response;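 active = activation above the mean over all tested compounds plus 3 SD, cut at about 0.9% in these data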
hgDAF-12 ag – agonists of H. glycines DAF-12 nuclear receptor. AID 687014. hit rate 1.8% among 370,000. HEK293 GAL4-hgDAF12 UAS-luciferase reporter, agonist luminescence; normalized to butyrate control. activation, % at 6.8 µM;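 active = activation above a cutoff set at the mean of all screened compounds plus 3 SD, cut at about 10% in these data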
PolyA inh – blocks polyadenylation in yeast reporter cells. hit rate 0.02% among 300,000. activity score, % at 12 µM. S. cerevisiae SKY197-pL101 polyadenylation reporter, beta-gal luminescence; efflux-impaired pdr1/pdr3 knockout yeast; score 100 = 6 SD above DMSO;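 active = lowest replicate activity score at least 50, where 100 means six control SD above control mean; inconclusive = lowest score under 50 but half or more replicates reach 50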;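 note: yeast exposed to compound for 9 h at 30 °C; higher score means more reporter readthrough which indicates perturbed polyadenylation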
DAX1 inh-2 – inhibitors of DAX1 repression of SF-1 activated StAR promoter; HEK293T StAR-luciferase reporter, SF-1/DAX-1 repression relief; AID 652010; hit rate 1.1% among 370,000; inhibition, % at 6.8 µM;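 active = inhibition above the mean over all tested compounds plus 3 SD, cut at about 3.6% in these data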;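 note: higher inhibition means more luminescence from relief of DAX-1 repression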
Of the large screens only hits and unclear results are named; the others gave an inactive call.

Cc1ccc(Cn2nnc3c2-c2ccccc2S(=O)(=O)N(C)C3)cc1	none (no result: DAX1 inh-1, PolyA inh)
CN(C(=O)COC(=O)c1cccnc1Cl)C1CCCCC1	DAX1 inh-2 4.5 (no result: PolyA inh)
S=C(Nc1ccc(-c2nc3ccccc3[nH]2)cc1)Nc1cccnc1	hgDAF-12 ag 10.6
COC(=O)c1ccc(C(=O)NC(=S)Nc2nc3c(s2)CCCC3)cc1	hcDAF12 agonist 6.2
CC(C)(C)C(=O)OCc1nc(-c2ccc3c(c2)OCCO3)cs1	none
O=C(Nc1ccc(Cl)cc1)C1=Cc2cc(Cl)ccc2OC1	none
COc1ccccc1OCCNC(=O)CCC(=O)N1CCOCC1	none (no result: PolyA inh)
C[C@@H]1CN(Cc2nc(-c3cccs3)no2)C[C@H](C)O1	DAX1 inh-1 9.4
COc1ccc(OC)c(C(C)NC(=O)c2ccc(Br)cc2)c1 (stereo not given)	DAX1 inh-1 8.4
c1csc(-c2nc(N3CCCCC3)no2)c1	DAX1 inh-1 5.0
COc1ccc(CC(=O)Nc2ccc(-c3nc4cc(C)ccc4o3)c(O)c2)cc1OC	none
Nc1c(C(=O)CSc2n[nH]c(-c3ccccc3)n2)c(=O)[nH]c(=O)n1C1CC1	none (no result: PolyA inh)
Cc1ccc(C(=O)NCCN(C)C)c(C)c1	none
CCc1nc2oc3ccccc3c(=O)c2c(=O)n1CCOC	none
COc1ccccc1C(=O)COC(=O)c1cc(=O)[nH]c2ccccc12	none
CN(Cc1ccc(F)cc1)C(=O)CN1C(=O)C2(OCCCO2)c2ccccc21	none (no result: DAX1 inh-1, PolyA inh)
CCOC(=O)C1=CCC(c2ccccc2C(F)(F)F)N(S(=O)(=O)c2ccc(C)cc2)C1 (stereo not given)	none (no result: DAX1 inh-1, PolyA inh)
O=C(CNC(=O)c1ccc(Cl)cc1Cl)OCCOc1ccccc1	DAX1 inh-2 3.9
CCOC(=O)N1N=C(c2ccccc2)CC1(O)C(F)(F)F (stereo not given)	none
O=C(CCn1nnc2ccccc21)N1CCN(c2cccc(C(F)(F)F)c2)CC1	none (no result: DAX1 inh-1, PolyA inh)
COc1ccc(CN(C(=O)c2ccco2)c2ccccc2)cc1	hcDAF12 agonist 5.9
COC(=O)C1CN(Cc2ccc(OC)cc2)CCS(=O)(=O)N1Cc1cn(CCOC(C)=O)nn1 (stereo not given)	none (no result: DAX1 inh-1, PolyA inh)
COc1cc(OC)cc(-c2noc(-c3csc([C@H]4C[C@H](O)[C@@H](CO)O4)n3)n2)c1	none (no result: DAX1 inh-1, PolyA inh)
Cc1ccc(/C=C/C(=O)c2nc3ccccc3[nH]2)cc1	none
Cc1ccc(-c2ccc(/C=N/O)o2)cc1[N+](=O)[O-]	hgDAF-12 ag 13
C=CCO[C@H]1CN(C(=O)OC)[C@@H]2C[C@H]1Oc1ccccc12	none (no result: DAX1 inh-1, PolyA inh)
COc1cccc(/C=C(\C#N)c2nc3ccc(C)cc3[nH]2)c1OCC(=O)O	hcDAF12 agonist 6.1
COc1ccc(/C=C2/C(=O)N(c3ccccc3)N=C2C)cc1Br	hcDAF12 agonist 6.4
CC(=O)Nc1ccc(S(=O)(=O)NCC(=O)Nc2ccc3c(c2)OCO3)cc1	ssDAF-12 act 2.1 (no result: PolyA inh)
O=C(Nc1ccc2c(c1)CCC2)C1CCCN(c2ncccn2)C1 (stereo not given)	hgDAF-12 ag 11, PolyA inh inconclusive
O=C(Cc1ccccc1[N+](=O)[O-])OCC(=O)c1c[nH]c2ccccc12	none
COc1cc(/C=N/NC(=O)C2c3ccccc3Oc3ccccc32)ccc1O	none
CCn1c(SCC(=O)OC(C)C)nnc1-c1ccccc1OC	ssDAF-12 act 1.1
COc1cccc(NC(=O)/C=C/c2ccco2)c1	hgDAF-12 ag 11, DAX1 inh-2 4.0
CC(C)C(C(=O)NCc1ccccc1)N1CCN(CCN2CCOCC2)CC1 (stereo not given)	none (no result: DAX1 inh-1, PolyA inh)
COc1ccc(C(=O)CC(C(=O)O)c2ccc(OC)c(OC)c2)cc1OC (stereo not given)	none (no result: PolyA inh)
COCCNC(=O)CN(Cc1ccc(F)cc1)C(=O)CCC(=O)Nc1nccs1	DAX1 inh-1 4.2
CCOC(=O)c1sc(NC(=O)Nc2ccccc2F)nc1C	DAX1 inh-2 3.7
COc1ccc(Cl)cc1NC(=O)c1[nH]c(C)c(C(C)=O)c1C	none
CCCN(C(=O)C1CC(=O)N(c2ccccc2C(C)CC)C1)C1CCS(=O)(=O)C1 (stereo not given)	none (no result: PolyA inh)
O=S(=O)(NCc1ccc2c(c1)OCO2)c1ccc(F)cc1	DAX1 inh-1 7.5
CCc1nc(N2CCN(C(=O)CCl)CC2)c2c3c(sc2n1)CC(C)CC3 (stereo not given)	DAX1 inh-1 4.4
CC(Sc1nc2ccccc2s1)C(=O)N1CCOCC1 (stereo not given)	ssDAF-12 act 1.2
c1ccc2c(c1)oc1c(Nc3ccc(CN4CCOCC4)cc3)ncnc12	hgDAF-12 ag 11
CC(NC(=O)c1ccc(C#N)cc1)C1CC2CCC1C2 (stereo not given)	DAX1 inh-1 5.4
O=C(c1ccc(N2CCOCC2)cc1)c1cccs1	hgDAF-12 ag 12, DAX1 inh-2 3.8
CC(C)(C)OC(=O)NCc1ccc(NC(=O)c2nc[nH]c2C(=O)Nc2cc(Br)ccc2F)cc1	ssDAF-12 act 1.1 (no result: DAX1 inh-1, PolyA inh)
COc1cc2c(=O)[nH]c3cc([N+](=O)[O-])ccc3c2cc1[N+](=O)[O-]	none (no result: PolyA inh)
COc1ccc(-c2nc(-c3cccnc3)no2)cc1	ssDAF-12 act 1.3, hgDAF-12 ag 11
O=C(NC1=NCCS1)c1cccc(Br)c1	DAX1 inh-1 7.7, hgDAF-12 ag 11
O=C(Cc1c[nH]c2ccccc12)Nc1ccc(Nc2cccnc2)c(-c2ccc(OC(F)(F)F)cc2)c1	none (no result: DAX1 inh-1, PolyA inh)
C[C@@H](O[Si](c1ccccc1)(c1ccccc1)C(C)(C)C)[C@@H]1NC(=O)[C@@H]2C[C@]3(Br)c4ccccc4N(S(=O)(=O)c4ccccc4)[C@@H]3N2C1=O	none (no result: DAX1 inh-1, PolyA inh, DAX1 inh-2)
CCC1CCCCN1C(=O)CSc1nnc(-c2ccco2)o1 (stereo not given)	ssDAF-12 act 1.0 (no result: PolyA inh)
COc1ccccc1N1CCN(C(=O)CCC(=O)O)CC1	DAX1 inh-1 5.5
Cn1cc(CCOCc2ccccc2)c2ccccc21	none (no result: DAX1 inh-1, PolyA inh)
Cn1c(C(=O)NCCc2c[nH]c3ccccc23)cc2sccc21	hcDAF12 agonist 5.9, ssDAF-12 act 2.5, hgDAF-12 ag 12
O=C1C(=Cc2cccn2-c2ccccc2)C(=O)c2ccccc21	ssDAF-12 act 1.0
CCC1CCC/C1=N\NC(=O)c1ccccc1C (stereo not given)	DAX1 inh-1 5.3
Cc1cccc(-n2ncc3c(NCc4ccccc4)ncnc32)c1	hgDAF-12 ag 12
COc1cccc(/C(O)=C2/C(=O)C(=O)N(CCN(C)C)C2c2ccccn2)c1 (stereo not given)	none
COc1cccc(C2NC(=S)N(Cc3ccc(Br)cc3)C(C)=C2C(C)=O)c1 (stereo not given)	none (no result: DAX1 inh-1, PolyA inh)
Cc1ccc(Nc2nc(N)c([N+](=O)[O-])c(NCCO)n2)cc1C	DAX1 inh-1 4.4
N#CCS(=O)(=O)c1cccc[n+]1[O-]	none (no result: DAX1 inh-1, PolyA inh)
CCCCC(=O)Nc1cc2nn(-c3ccc(OC)cc3)nc2cc1C	none
COc1ccccc1NC(=O)Nc1ccc2c(c1)nnn2C	none
